Inconclusive results are not listed. Activity calls are given as the source filed them. How the source made its calls, unless noted: active means hit-call score of the fitted dose curve at least 0.9, where 1 is the maximum; inconclusive means response in the unintended direction; inactive means score below 0.9.
Legend:
[1] = CCTE_Padilla_ZF_144hpf_TERATOSCORE: (Legacy) CCTE's 144 Hour Post-fertilization zebrafish Assay Teratoscore, Padilla Lab (AID 2283679; active means hit-call score of the fitted dose curve at least 0.9, where 1 is the maximum; inactive means score below 0.9;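 on AC50: zebrafish embryos with chorions exposed by immersion from 6-8 hpf to 5 dpf with daily renewal; teratogenicity score from eye scoring of death hatching and malformations at 144 hpf; higher score means more developmental defects relative to DMSO baseline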)
Procedure, shortened: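 Larvae scored by eye at 144 hpf for death, hatching and malformations after a day in clean Hanks'. Before that, daily-renewed exposure at 80 uM (0.4% DMSO, 26C) from roughly 6-8 hpf through 5 dpf, 4 embryos per chemical.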

[2] = read-out: Glyceraldehyde-3-phosphate dehydrogenase (Homo sapiens) (UniProt P04406); test: CLD_GAPDH_6hr: CellzDirect (CLD) Gene Expression Assay for Baseline Control (Glyceraldehyde 3-phosphate dehydrogenase) at 6 hours (AID 2283681);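 further: active means increased signal relative to DMSO vehicle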
Procedure, shortened: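 GAPDH baseline-control readout from qNPA (S1 nuclease digestion, probe hybridization, chemiluminescence) in lysates of cultured human hepatocytes harvested 6 h post-dosing. Chemicals tested at multiple concentrations versus 0.2% DMSO vehicle; microscopy-based cytotoxicity flagged yes/no.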

[3] = read-out: xenobiotic metabolism (CYP1A2), CYP1A2 (gene 1544); test: CLD_CYP1A2_24hr: CellzDirect (CLD) Gene Expression Assay for xenobiotic metabolism (CYP1A2) at 24 hours (AID 2283683)
Procedure, shortened: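 CYP1A2 mRNA induction measured by quantitative nuclease protection (chemiluminescent) in human primary hepatocytes 24 h after multi-concentration chemical dosing with daily fresh solutions. DMSO (0.2%) baseline; positive-direction fitting; morphology-based cytotoxicity noted.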

[4] = read-out: Broad substrate specificity ATP-binding cassette transporter ABCG2 (Homo sapiens) (UniProt Q9UNQ0); test: CLD_ABCG2_24hr: CellzDirect (CLD) Gene Expression Assay for ABC Transporter (ABCG2) at 24 hours (AID 2283685)
Procedure, shortened: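 ABCG2 mRNA induction, read as gain of chemiluminescent signal over 0.2% DMSO, was measured by quantitative nuclease protection at 24 h. Cultured human liver hepatocytes were given fresh dosing solutions of test chemicals at several concentrations each day.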

[5] = read-out: Cytochrome P450 2C19 (Homo sapiens) (UniProt P33261); test: CLD_CYP2C19_24hr: CellzDirect (CLD) Gene Expression Assay for xenobiotic metabolism (CYP2C19) at 24 hours (AID 2283687);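 further: activity means mRNA induction above DMSO vehicle baseline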
Procedure, shortened: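 CYP2C19 mRNA was quantified by qNPA chemiluminescence after 24 h of daily dosing of cultured human primary hepatocytes from two donors; vehicle was 0.2% DMSO, and increases over DMSO baseline were fitted.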

[6] = read-out: Cytochrome P450 3A4 (Homo sapiens) (UniProt P08684); test: CLD_CYP3A4_24hr: CellzDirect (CLD) Gene Expression Assay for xenobiotic metabolism (CYP3A4) at 24 hours (AID 2283689)
Procedure, shortened: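 CYP3A4 mRNA induction read by quantitative nuclease protection (chemiluminescence) 24 hr after dosing. Cultured human hepatocytes (two donor preparations) treated daily, vehicle 0.2% DMSO; phase-contrast morphology annotates cytotoxicity.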

[7] = read-out: organic anion transporter (SLCO1B1), SLCO1B1 (gene 10599); test: CLD_SLCO1B1_24hr: CellzDirect (CLD) Gene Expression Assay for organic anion transporter (SLCO1B1) at 24 hours (AID 2283690)
Procedure, shortened: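 SLCO1B1 mRNA induction read at 24 h by quantitative nuclease protection assay (chemiluminescence), analyzed against DMSO baseline. Human hepatocyte cultures from separate donors received fresh dosing solutions daily; vehicle 0.2% DMSO; cytotoxicity flagged by phase-contrast morphology.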

[8] = read-out: sulfotransferase (SULT2A), SULT2A1 (gene 6822); test: CLD_SULT2A_24hr: CellzDirect (CLD) Gene Expression Assay for sulfotransferase (SULT2A) at 24 hours (AID 2283694)
Procedure, shortened: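 mRNA is measured by qNPA: probe hybridisation, S1 nuclease digestion, chemiluminescence, in lysates from human primary hepatocytes harvested 24 h after daily dosing. Vehicle was 0.2% DMSO. Phase-contrast microscopy flagged cytotoxicity (yes/no).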

[9] = read-out: glucuronosyltransferase (UGT1A1), UGT1A1 (gene 54658); test: CLD_UGT1A1_24hr: CellzDirect (CLD) Gene Expression Assay for glucuronosyltransferase (UGT1A1) at 24 hours (AID 2283696)
Procedure, shortened: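 UGT1A1 transcript induction was measured by quantitative nuclease protection assay (chemiluminescence) in human hepatocyte cultures 24 h after daily fresh dosing, with 0.2% DMSO as vehicle and baseline.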

[10] = read-out: Cytochrome P450 3A4 (Homo sapiens) (UniProt P08684); test: CLD_CYP3A4_48hr: CellzDirect (CLD) Gene Expression Assay for xenobiotic metabolism (CYP3A4) at 48 hours (AID 2283698)
Procedure, shortened: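 CYP3A4 induction read by qNPA chemiluminescence after 48 h, with fresh dosing solutions on consecutive days, in cultured human hepatocytes (two donors). Vehicle 0.2% DMSO as baseline; microscopy-based cytotoxicity annotated yes/no alongside data.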

[11] = read-out: Cytochrome P450 2B6 (Homo sapiens) (UniProt P20813); test: CLD_CYP2B6_48hr: CellzDirect (CLD) Gene Expression Assay for xenobiotic metabolism (CYP2B6) at 48 hours (AID 2283699);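 further: actives raise transcript level above DMSO so potency reflects induction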
Procedure, shortened: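 CYP2B6 transcript induction, read by quantitative nuclease protection (S1 digestion, chemiluminescent detection) 48 h after dosing, is fitted upward against 0.2% DMSO. Cultured human liver primary cells, two donor preparations, received fresh chemical daily over multiple concentrations.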

[12] = read-out: xenobiotic metabolism (CYP2C9), CYP2C9 (gene 1559); test: CLD_CYP2C9_24hr: CellzDirect (CLD) Gene Expression Assay for xenobiotic metabolism (CYP1A2) at 24 hours (AID 2283688);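 further: potency for induction meaning a rise in CYP2C9 mRNA over DMSO vehicle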
Procedure, shortened: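 Induction of CYP2C9 mRNA was quantified by quantitative nuclease protection assay (chemiluminescence), gain of signal versus 0.2% DMSO vehicle, 24 h after dosing. Human primary hepatocytes (two donors) received fresh chemical daily at multiple concentrations; morphology-based cytotoxicity flagged yes/no.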

[13] = read-out: Glyceraldehyde-3-phosphate dehydrogenase (Homo sapiens) (UniProt P04406); test: CLD_GAPDH_24hr: CellzDirect (CLD) Gene Expression Assay for Baseline Control (Glyceraldehyde 3-phosphate dehydrogenase) at 24 hours (AID 2283692)
Procedure, shortened: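 GAPDH baseline-control readout: qNPA chemiluminescent mRNA signal in human primary hepatocytes harvested 24 h after daily dosing, normalised to 0.2% DMSO with positive fitting direction; cytotoxicity annotated by phase-contrast morphology.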

[14] = read-out: Cytochrome P450 2C19 (Homo sapiens) (UniProt P33261); test: CLD_CYP2C19_48hr: CellzDirect (CLD) Gene Expression Assay for xenobiotic metabolism (CYP2C19) at 48 hours (AID 2283700);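 further: fitted upward so actives raise CYP2C19 mRNA above the 0.2% DMSO vehicle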
Procedure, shortened: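 CYP2C19 mRNA induction read by chemiluminescent quantitative nuclease protection assay after 48 h, with fresh compound added daily for two days to cultured human liver hepatocytes. Activity fitted upward against 0.2% DMSO vehicle.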

[15] = read-out: ABC Transporter (ABCB1), ABCB1 (gene 5243); test: CLD_ABCB1_24hr: CellzDirect (CLD) Gene Expression Assay for ABC Transporter (ABCB1) at 24 hours (AID 2283684);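 on AC50: potency for increase in ABCB1 mRNA relative to DMSO vehicle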
Procedure, shortened: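 ABCB1 mRNA induction versus 0.2% DMSO vehicle was read by qNPA chemiluminescence at 24 h. Cultured human hepatocytes from two donor preparations received daily fresh dosing, and phase-contrast cytotoxicity calls were annotated alongside the data.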

[16] = read-out: Cytochrome P450 3A4 (Homo sapiens) (UniProt P08684); test: CLD_CYP3A4_6hr: CellzDirect (CLD) Gene Expression Assay for xenobiotic metabolism (CYP3A4) at 6 hours (AID 2283680)
Procedure, shortened: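 CYP3A4 mRNA induction, 6 h after dosing of cultured primary human hepatocytes from two donors, read by quantitative nuclease protection (qNPA, chemiluminescence). Vehicle 0.2% DMSO as baseline; morphology-based cytotoxicity annotated yes/no.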

Measured: AC50

Sequence of Cytochrome P450 3A4 (Homo sapiens) (P08684 whole entry, looked up): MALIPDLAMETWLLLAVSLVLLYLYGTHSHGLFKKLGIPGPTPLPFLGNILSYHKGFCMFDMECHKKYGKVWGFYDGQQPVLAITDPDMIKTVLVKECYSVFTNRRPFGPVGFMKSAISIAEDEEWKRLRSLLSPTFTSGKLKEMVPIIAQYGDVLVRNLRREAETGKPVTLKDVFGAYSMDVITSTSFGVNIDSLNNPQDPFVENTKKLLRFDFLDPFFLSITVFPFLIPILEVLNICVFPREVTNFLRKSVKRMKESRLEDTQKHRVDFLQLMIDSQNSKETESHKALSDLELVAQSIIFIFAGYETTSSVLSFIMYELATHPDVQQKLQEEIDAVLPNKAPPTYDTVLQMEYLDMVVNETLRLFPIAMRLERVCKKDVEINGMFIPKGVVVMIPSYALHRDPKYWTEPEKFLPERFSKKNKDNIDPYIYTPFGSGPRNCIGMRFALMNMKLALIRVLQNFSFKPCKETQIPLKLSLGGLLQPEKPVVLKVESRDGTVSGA
Sequence of Broad substrate specificity ATP-binding cassette transporter ABCG2 (Homo sapiens) (Q9UNQ0 whole entry, looked up): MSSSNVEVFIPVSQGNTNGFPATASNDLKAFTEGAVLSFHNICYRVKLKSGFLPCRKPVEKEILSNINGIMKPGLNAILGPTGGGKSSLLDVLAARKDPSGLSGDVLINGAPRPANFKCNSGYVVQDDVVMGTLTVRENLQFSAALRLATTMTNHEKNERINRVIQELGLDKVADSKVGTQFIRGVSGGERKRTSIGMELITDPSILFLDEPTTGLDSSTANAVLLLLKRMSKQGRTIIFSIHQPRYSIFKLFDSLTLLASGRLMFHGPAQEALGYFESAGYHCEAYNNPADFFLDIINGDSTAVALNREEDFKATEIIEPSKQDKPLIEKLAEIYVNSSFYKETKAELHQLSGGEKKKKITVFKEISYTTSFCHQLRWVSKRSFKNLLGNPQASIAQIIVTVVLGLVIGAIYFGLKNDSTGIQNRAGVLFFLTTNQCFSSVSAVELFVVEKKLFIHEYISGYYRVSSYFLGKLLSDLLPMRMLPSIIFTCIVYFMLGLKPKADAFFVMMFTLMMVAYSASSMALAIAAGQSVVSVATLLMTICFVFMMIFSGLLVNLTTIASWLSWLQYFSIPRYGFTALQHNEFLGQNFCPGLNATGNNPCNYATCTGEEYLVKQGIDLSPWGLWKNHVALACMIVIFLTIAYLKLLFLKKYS
Sequence of Cytochrome P450 2C19 (Homo sapiens) (P33261 whole entry, looked up): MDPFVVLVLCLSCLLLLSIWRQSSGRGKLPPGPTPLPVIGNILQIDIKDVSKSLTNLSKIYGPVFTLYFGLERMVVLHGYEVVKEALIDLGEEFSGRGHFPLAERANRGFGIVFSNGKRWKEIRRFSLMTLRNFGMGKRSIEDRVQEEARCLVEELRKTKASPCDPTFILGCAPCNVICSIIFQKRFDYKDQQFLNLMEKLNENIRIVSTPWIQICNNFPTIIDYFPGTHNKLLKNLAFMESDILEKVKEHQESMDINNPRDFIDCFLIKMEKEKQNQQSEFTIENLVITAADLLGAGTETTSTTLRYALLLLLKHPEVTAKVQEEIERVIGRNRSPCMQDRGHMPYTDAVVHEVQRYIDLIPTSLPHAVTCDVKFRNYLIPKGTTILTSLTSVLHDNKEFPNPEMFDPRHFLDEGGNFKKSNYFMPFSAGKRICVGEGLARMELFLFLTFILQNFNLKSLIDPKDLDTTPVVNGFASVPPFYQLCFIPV
Sequence of Glyceraldehyde-3-phosphate dehydrogenase (Homo sapiens) (P04406 whole entry, looked up): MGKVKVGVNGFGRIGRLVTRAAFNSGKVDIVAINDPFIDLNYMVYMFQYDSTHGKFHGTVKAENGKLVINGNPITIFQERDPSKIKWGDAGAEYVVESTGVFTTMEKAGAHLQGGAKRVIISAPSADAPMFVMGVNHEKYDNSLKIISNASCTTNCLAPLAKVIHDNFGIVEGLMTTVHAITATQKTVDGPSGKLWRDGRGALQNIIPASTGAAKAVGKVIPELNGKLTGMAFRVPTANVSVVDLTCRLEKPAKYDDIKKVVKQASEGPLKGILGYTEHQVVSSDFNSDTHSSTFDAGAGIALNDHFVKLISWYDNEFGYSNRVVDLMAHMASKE

Clc1cccc(C(Cl)(Cl)Cl)n1
active: [10] 3.02 µM | [11] 1.47 µM
not listed: [12] | [13] | [14] | [15] | [16]
inactive: all other assays above

CS(=O)(=O)c1ccc(C(=O)C2C(=O)CCCC2=O)c([N+](=O)[O-])c1
active: [1] 14.4 µM | [12] 0.000305 µM
inactive: [2] | [5] | [13] | [14]

CS(=O)(=O)c1cc(C(F)(F)F)ccc1C(=O)c1cnoc1C1CC1
inactive: [1] | [2] | [15] | [5] | [7] | [13] | [9]
active: [10] 29.1 µM | [11] 9.48 µM

Cc1ccc(N=CN(C)C=Nc2ccc(C)cc2C)c(C)c1
inactive: [2] | [7] | [13]
active: [1] 27.5 µM | [15] 28.2 µM

OC(c1ccc(Cl)cc1)(c1ccc(Cl)cc1)C(Cl)(Cl)Cl
active: [1] 12 µM | [16] 3.68 µM | [10] 11 µM
inactive: [2] | [4] | [7] | [9]

CCCN(CC)CC1COC2(CCC(C(C)(C)C)CC2)O1 (stereo not given)
active: [1] 62.9 µM | [3] 0.583 µM | [10] 2.82 µM
inactive: [16] | [15] | [5] | [7] | [13] | [9] | [14]

CC1(C)C(C=C(Cl)Cl)C1C(=O)OC(C#N)c1cccc(Oc2ccccc2)c1 (stereo not given)
inactive: [4] | [5] | [14]
active: [1] 0.284 µM | [9] 6.01 µM | [11] 6.46 µM

CCNC(=O)NC(=O)C(C#N)=NOC
inactive: [2] | [5] | [7] | [13] | [10] | [14]
active: [1] 33.1 µM

CNC(=O)Oc1cccc2ccccc12
active: [1] 60.8 µM
inactive: [13] | [9] | [10]
